{
  "source": "PubChem BioAssay (EPA / NIEHS)",
  "note": "Records with an inconclusive call do not appear. Calls of active or inactive are those of the source. The calls were made as follows: active = hit-call score of the fitted dose curve at least 0.9, where 1 is the maximum; inconclusive = response in the unintended direction; inactive = score below 0.9.",
  "data": [
    {"target": "human Peroxisome Proliferator-activated Receptor delta (PPARd), PPARD (gene 5467) (UniProt Q03181)", "sequence (Q03181 whole entry, looked up, the tested form may be a part)": "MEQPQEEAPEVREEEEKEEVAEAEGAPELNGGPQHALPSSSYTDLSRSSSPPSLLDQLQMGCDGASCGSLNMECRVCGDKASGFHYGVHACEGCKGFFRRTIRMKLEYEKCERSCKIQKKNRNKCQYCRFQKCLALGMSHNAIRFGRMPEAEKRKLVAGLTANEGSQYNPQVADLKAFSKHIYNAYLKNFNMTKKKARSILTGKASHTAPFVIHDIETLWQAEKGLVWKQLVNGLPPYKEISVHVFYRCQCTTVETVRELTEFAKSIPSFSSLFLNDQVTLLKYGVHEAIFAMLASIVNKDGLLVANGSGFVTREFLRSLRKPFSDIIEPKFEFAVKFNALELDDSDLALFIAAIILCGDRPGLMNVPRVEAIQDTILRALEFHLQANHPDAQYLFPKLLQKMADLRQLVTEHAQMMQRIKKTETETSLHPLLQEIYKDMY", "test": "ATG_PPARd_TRANS: Attagene TRANS-FACTORIAL HepG2 Assay for human Peroxisome Proliferator-activated Receptor delta (PPARd) (AID 2283002)", "procedure,_shortened": "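Read-out is induced reporter mRNA, quantified by RT-PCR with fluorescent labelling and capillary electrophoresis after 24 h dosing. Cells are HepG2 transiently carrying multiple GAL4-UAS reporter units driven by exogenous NR-GAL4 chimeras; DMSO serves as baseline.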", "values": [
      {"smiles": "Nc1ccc(-c2ccc(N)c(N)c2)cc1N", "outcome": "inactive"},
      {"smiles": "CCOP(O)OCC", "outcome": "inactive"},
      {"smiles": "O=c1[nH]c(Cl)c(Cl)cc1Cl", "outcome": "inactive"},
      {"smiles": "Nc1c(Cl)c(Cl)c(Cl)c(Cl)c1Cl", "outcome": "inactive"},
      {"smiles": "O=C(O)CCCc1ccc(N(CCCl)CCCl)cc1", "outcome": "inactive"},
      {"smiles": "[CH3][Sn]([CH3])([Cl])[Cl]", "outcome": "inactive"},
      {"smiles": "BrCBr", "outcome": "inactive"},
      {"smiles": "O=C(O)c1cc[c]([Hg][Cl])cc1", "AC50": "49.3 µM (active)"},
      {"smiles": "C[N+](C)(C)CC(=O)O", "outcome": "inactive"},
      {"smiles": "Clc1ccc(-c2ccccc2)cc1", "outcome": "inactive"},
      {"smiles": "CN(C)C(=O)C(c1ccccc1)c1ccccc1", "outcome": "inactive"},
      {"smiles": "C=CCc1ccc(OC(=O)Cc2ccccc2)c(OC)c1", "outcome": "inactive"},
      {"smiles": "[Cl][Sb]([Cl])[Cl]", "outcome": "inactive"},
      {"smiles": "CCC(=O)c1ccc(Cl)cc1", "outcome": "inactive"},
      {"smiles": "Cc1ccc(N(SC(F)(Cl)Cl)S(=O)(=O)N(C)C)cc1", "outcome": "inactive"},
      {"smiles": "CC1(C)CC(=O)CC(C)(C)N1[O]", "outcome": "inactive"},
      {"smiles": "SCc1ccco1", "outcome": "inactive"},
      {"smiles": "O=CNC(N1CCN(C(NC=O)C(Cl)(Cl)Cl)CC1)C(Cl)(Cl)Cl", "note": "(stereo unspecified)", "outcome": "inactive"},
      {"smiles": "Oc1cc(Cl)ccc1Cl", "outcome": "inactive"},
      {"smiles": "O=[N+]([O-])c1cc(C(F)(F)F)c(Cl)c([N+](=O)[O-])c1Cl", "AC50": "41.1 µM (active)"},
      {"smiles": "CSc1nc(N=[N+]=[N-])nc(NC(C)C)n1", "outcome": "inactive"}
    ]}
  ]
}
